{
  "source": "PubChem BioAssay (EPA / NIEHS)",
  "note": "Active and inactive are the calls of the source. How the source made its calls: active means hit-call score of the fitted dose curve at least 0.9, where 1 is the maximum; inactive means score below 0.9.",
  "data": [
    {"test": "ATG_M_19_CIS: Attagene CIS-FACTORIAL HepG2 Assay for M19 Transcription Factor (Internal Marker) (AID 2282939)", "conditions": "HepG2 Attagene CIS-FACTORIAL M19 internal marker reporter; actives raise or lower the signal", "method": "ATG_CIS is a cell-based, multiplexed-readout assay that uses HepG2, a human liver cell line, with measurements taken at 24 hours after chemical dosing in a 24-well plate.ATG_M_19_CIS is one of 52 assay component(s) measured or calculated from the ATG_CIS assay. It is designed to make measurements of mRNA induction, a form of inducible reporter, as detected with fluorescence intensity signals by Reverse transcription polymerase chain reaction (RT-PCR) and Capillary electrophoresis technology.Data from the assay component ATG_M_19_CIS was analyzed into 1 assay endpoint. This assay endpoint, ATG_M_19_CIS, was analyzed with bidirectional fitting relative to DMSO as the negative control and baseline of activity. Using a type of inducible reporter, measures of mRNA for gain or loss-of-signal activity can be used to understand the background control at the transcription factor-level as they relate to the gene . Furthermore, this assay endpoint can be referred to as a secondary readout, because this assay has produced multiple assay endpoints where this one serves a background control function. To generalize the intended target to other relatable targets, this assay endpoint is annotated to the background measurement intended target family, where the subfamily is internal marker.\nHuman liver HepG2 cells are transiently transfected with multiple reporter transcription units (MRTUs) in 6-well plates using FuGene 6 reagent (Roche; 3 ml FuGene/1 mg DNA). The MRTU constructs are regulated by a cis-regulating element (promoter). […] A major difference between the CIS and TRANS system is that in CIS activities of endogenous TFs are measured, whereas the TRANS assay evaluates changes in activities of exogenous, chimeric NR-Gal4 proteins. […] At the end of 24 hour incubation, total RNA was isolated using TriZol reagent (Invitrogen). The isolated RNA is then reverse-transcribed using oligo(dT) primer and Mo-MLV reverse transcriptase (Invitrogen) with DNAse I (Ambion) treatment for 30 min. The one-tenth of the produced cDNA was amplified by PCR using Taq DNA polymerase (Invitrogen) and two reporter sequence-specific primers. The PCR products were fluorescently labeled by primer extension with 6-arboxyfluorescein (6-FAM) 5'-labeled reporter sequence-specific primer (2 min at 95 C, 20 s at 68 C and 10 min at 72 C) and these products were digested with 5U of HpaI (New England Biolabs) for 2h at 37 C. The fragments were purified using Qiaquick PCR columns (Qiagen), analyzed on an ABI 3130xL genetic analyzer (Applied Biosystems) with peak positions identified by using a set of X-rhodamine (ROX)-labeled MapMarker1000 molecular weight standards (BioVentures). The raw capillary electrophoresis data was processed using Attagraph software (Attagene).", "values": [
      {"smiles": "CCC(=O)OCC=Cc1ccccc1", "outcome": "inactive"},
      {"smiles": "CC(C)CCOC(=O)CC(C)C", "outcome": "inactive"},
      {"smiles": "CCCCC1CCCCC(=O)O1", "note": "(stereo not given)", "outcome": "inactive"},
      {"smiles": "CC1=CC[C@@H]2C[C@H]1C2(C)C", "outcome": "inactive"},
      {"smiles": "NCCN1CCNCC1", "outcome": "inactive"},
      {"smiles": "CC12CCC(C1)C(C)(C)C2O", "note": "(stereo not given)", "outcome": "inactive"},
      {"smiles": "C=C1CC[C@H]2O[C@]2(C)CC[C@@H]2[C@@H]1CC2(C)C", "outcome": "inactive"},
      {"smiles": "CCNC(=S)NCC", "outcome": "inactive"},
      {"smiles": "CC(C)Cc1ccccc1", "outcome": "inactive"},
      {"smiles": "CN(C)C", "outcome": "inactive"},
      {"smiles": "CC(=O)c1ccc2ccccc2c1", "outcome": "inactive"},
      {"smiles": "C=CC(C)CCCC(C)(C)O", "note": "(stereo not given)", "outcome": "inactive"},
      {"smiles": "CC(C)(C)C1CCC(O)CC1", "note": "(stereo not given)", "outcome": "inactive"},
      {"smiles": "COc1ccc2[nH]cc(CCNC(C)=O)c2c1", "outcome": "inactive"},
      {"smiles": "O=C(O)c1cccc(Cl)n1", "outcome": "inactive"},
      {"smiles": "CC/C=C\\CCCCO", "outcome": "inactive"},
      {"smiles": "C=CC(C)(CCC=C(C)C)OC(=O)CC", "note": "(stereo not given)", "outcome": "inactive"},
      {"smiles": "COc1cc(OC)c2ccc(=O)oc2c1", "outcome": "inactive"},
      {"smiles": "Nc1ccc(N)c([N+](=O)[O-])c1", "outcome": "inactive"},
      {"smiles": "CCC(C)(C)c1cc(O)c(C(C)(C)CC)cc1O", "outcome": "inactive"},
      {"smiles": "CCCCCC#CC(=O)OC", "outcome": "inactive"},
      {"smiles": "CCCCCC1CCC(=O)O1", "note": "(stereo not given)", "outcome": "inactive"},
      {"smiles": "COc1ccccc1O", "outcome": "inactive"},
      {"smiles": "CCOC(=O)C(=O)OCC", "outcome": "inactive"},
      {"smiles": "O=C(O)c1ccco1", "outcome": "inactive"},
      {"smiles": "CCC=C(C)C=O", "outcome": "inactive"},
      {"smiles": "CC(C)(O)C(=O)c1ccc(OCCO)cc1", "outcome": "inactive"},
      {"smiles": "CC1COC(=O)O1", "note": "(stereo not given)", "outcome": "inactive"},
      {"smiles": "CN(C)c1ccc(C=O)cc1", "outcome": "inactive"},
      {"smiles": "[Cl][Dy]([Cl])[Cl]", "outcome": "inactive"},
      {"smiles": "C=C/C(C)=C/C/C=C(\\C)CCC=C(C)C", "outcome": "inactive"},
      {"smiles": "CC(C)OB(OC(C)C)OC(C)C", "outcome": "inactive"},
      {"smiles": "c1ccc2scnc2c1", "outcome": "inactive"},
      {"smiles": "CC(=O)CCc1ccc(O)cc1", "outcome": "inactive"},
      {"smiles": "O=C1CCCCCCCCCCCC(=O)OCCO1", "outcome": "inactive"},
      {"smiles": "O=C1CCC(=O)N1", "outcome": "inactive"},
      {"smiles": "CC(=O)c1ccc(C)cc1", "outcome": "inactive"},
      {"smiles": "CC(=O)Nc1cc(S(=O)(=O)O)cc2cc(S(=O)(=O)O)c(N=Nc3ccccc3)c(O)c12", "outcome": "inactive"},
      {"smiles": "c1ccc(OCCOc2ccccc2)cc1", "outcome": "inactive"},
      {"smiles": "CCCCCCCCOC(C)=O", "outcome": "inactive"}
    ]}
  ]
}
